Experimental data as given in PubChem BioAssay (NCI).
Compounds without any hit were thinned out: in the full panel of roughly 83,000, 20% have a hit.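 Step 1: grow cells in 96-well plates. Step 2: add test compound at a single concentration. Step 3: incubate 48 h. Step 4: record percent growth.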 Unmarked numbers belong to inactive results. Active and inactive are the calls of the source. How the source made its calls: active means growth percent below 10; inactive means the rest.

Legend:
Experiment in all cases: NCI-60 one-dose screen, 48 h (100 = growth as untreated, 0 = no growth, -100 = all killed)
Settings in all cases: 10 µM unless noted
[1] = tested on: NCI-H23 lung
[2] = tested on: NCI-H226 lung
[3] = tested on: NCI-H322M lung
[4] = tested on: HOP-62 NSCLC
[5] = tested on: NCI-H460 lung
[6] = tested on: NCI-H522 lung
[7] = tested on: A549/ATCC NSCLC
[8] = tested on: 786-0 renal
[9] = tested on: COLO 205 colon
[10] = tested on: DU-145 prostate
[11] = tested on: K-562 leukemia
[12] = tested on: MALME-3M melanoma
[13] = tested on: MDA-MB-231 breast
[14] = tested on: RXF 393 renal
[15] = tested on: SF-268 CNS
[16] = tested on: SF-295 CNS
[17] = tested on: SF-539 CNS
[18] = tested on: UACC-257 melanoma
[19] = tested on: M14 melanoma
[20] = tested on: HCT-15 colon

Row | SMILES | growth [1] | growth [2] | growth [3] | growth [4] | growth [5] | growth [6] | growth [7] | growth [8] | growth [9] | growth [10] | growth [11] | growth [12] | growth [13] | growth [14] | growth [15] | growth [16] | growth [17] | growth [18] | growth [19] | growth [20]
1 | O=[N+]([O-])c1ccc(N/N=C\c2ccccc2[N+](=O)[O-])nc1 | 98.2% | 106% | 105% | 123% | 101% | 97.5% | 92.2% | 104% | 133% | 101% | 94.6% | 117% | 110% | 102% | 107% | 103% | 109% | 119% | 126% | 100%
2 | O=C1NCN(CCO)CN1 | 98.6% | 105% | 94.2% | 85.1% | 105% | 103% | 101% | 90.4% | 120% | 117% | 111% | 92.6% | 125% | 107% | 108% | 113% | 93.3% | 96.7% | 96.7% | 109%
3 | NC(=O)c1ccccc1NC(=O)c1ccccc1Cl | 104% | 105% | 109% | 112% | 114% | 96.5% | 98.3% | 102% | 121% | 113% | 89.9% | 130% | 99.6% | 82.1% | 108% | 90.5% | 109% | 88.7% | 112% | 95.6%
4 | NC(=Nc1ccccc1)SCCCCSC(N)=Nc1ccccc1 | 71.2% | 95% | 85.2% | 82.2% | 101% | 79.1% | 85.1% | 79.5% | 125% | 93.5% | 44.5% | 102% | 67.5% | 73.6% | 90% | 77.5% | 114% | 101% | 84.6% | 83.1%
5 | CC(CCC(=O)O)(NC(=O)c1ccc([N+](=O)[O-])cc1)C(=O)O (centres undefined) | 98.4% | 111% | 107% | 92.8% | 107% | 106% | 107% | 105% | 107% | 104% | 99% | 106% | 113% | 115% | 104% | 106% | 105% | 99.4% | 102% | 113%
6 | COc1ccc(-c2cncn2-c2ccc(-c3nc4cc(OC)c(OC)c(OC)c4s3)cc2)cc1N | 72.9% | 64.5% | 84.1% | 101% | 51.4% | 46% | 47.9% | 55.2% | 46.2% | 92.6% | 41% | 57.9% | 76.4% | 75.8% | 93.1% | 50% | 87.8% | 71.6% | 46.5% | 42.1%
7 | c1coc([C@@H]2C[C@@H]3Cc4ccc5ccccc5c4N2O3)c1 | 94.3% | 107% | 106% | 88.6% | 117% | 86.8% | 94.9% | 103% | 130% | 120% | 102% | 97.7% | 108% | 94.2% | 111% | 101% | 99.6% | 99.2% | 108% | 99.5%
8 | CCOC(=O)c1c(C)nc(C)c(C(=O)OCC)c1-c1cccnc1 | 101% | 106% | 108% | 94.6% | 101% | 95.8% | 103% | 94.5% | 101% | 116% | 92.4% | 111% | 113% | 131% | 106% | 112% | 97.1% | 108% | 95% | 97%
9 | COc1ccc(OC)c2c1[nH]c(=O)c1c3ccccc3cn21 | -25.8% (active) | 48.4% | -70.7% (active) | -33.6% (active) | -61.2% (active) | -50.4% (active) | -73.2% (active) | -86.3% (active) | -91.1% (active) | -65% (active) | 11.2% | -89.4% (active) | -89.2% (active) | -79.9% (active) | -64.9% (active) | -76.7% (active) | -98.5% (active) | -75.5% (active) | -54.3% (active) | -46.5% (active)
10 | CCC(CC)NCCCCCNc1cc(OC)cc2cccnc12 | 94.7% | 96.6% | 120% | 84.6% | 105% | 97.7% | 96.1% | 95% | 82.7% | 102% | 85.1% | 119% | 83.9% | 88.1% | 85.3% | 113% | 92% | 101% |  | 92.6%
11 | C[C@]12CC[C@@H]3c4ccc(O)c([N+](=O)[O-])c4CC[C@H]3[C@@H]1CC[C@@H]2NS(=O)(=O)c1cccc(Br)c1 | 28% | 62.4% | 53.8% | 78.3% | 20% | -50.4% (active) | 19% | 42.8% | 101% | 52.7% | 8.39% (active) | 31.1% | 26.7% | 10.4% | 36.2% | 53.2% | 67.5% | 49.1% | 43.4% | 26.7%
12 | CN(C)c1ccc2[nH]c3c(C(N)=O)cc(=O)c(=O)c=3oc2c1 | 34.9% | 87.7% | 109% | 20.7% | 38.4% | 11.2% | 33.8% | 80.4% | 101% | 71.9% | 7.27% (active) | 87.7% | 62.6% | 52.1% | 79.8% | 78.9% | 7.15% (active) | 91% | 61.5% | 24.8%
13 | Cc1nn(-c2ccccc2)c2c1oc(=O)c1cc(Cl)ccc12 | 107% | 96.3% | 90.5% | 91.6% | 107% | 113% | 102% | 100% | 120% | 169% | 106% | 106% | 94% | 116% | 90.6% | 109% | 97.9% | 99.7% | 92.6% | 99.4%
14 | COc1ccc2[nH]c(-c3ccccc3)cc2c1 | 98.9% | 96.5% | 120% | 115% | 111% | 74.1% | 96.2% | 103% | 110% | 101% | 76.5% | 122% | 90% | 100% | 110% | 105% | 103% | 87.5% | 112% | 97%
15 | COC(=O)C[C@@H]1CC=CC(=O)/C1=C(O)/C=C/c1ccccc1 | -43.4% (active) | -40.6% (active) | -14.4% (active) | -42.8% (active) | -42.5% (active) | -64.2% (active) | -0.275% (active) | -77.5% (active) | -57.2% (active) | -28.4% (active) | 3.07% (active) | -60% (active) | -63% (active) | -83.6% (active) | 22.3% | -14.6% (active) | -39.1% (active) | -39.3% (active) | -70.2% (active) | -53.9% (active)
16 | C=C1CC[C@@H]2[C@](C)(COC(C)=O)[C@H](OC(C)=O)CC[C@@]2(C)[C@@H]1CC(Nc1ccc(S(=O)(=O)Nc2cc(C)on2)cc1)C1=CCOC1=O (some centres undefined) | 71% | 79.5% | 80.4% | 60.2% | 79.5% | -20.2% (active) | 72.2% | 89.8% | 29% | 71.1% | 9.67% (active) | 56.6% | 61.1% | 29.8% | 67.3% | 100% | 6.3% (active) | 68.9% | 29.9% | 0.176% (active)
